Data taken from PubChem BioAssay AID1159580 (chemical genetic matrix, 2015).
Where “and” joins values, the source holds several entries; their conditions need not be identical. Identical values can stand only once. The whole screen tested about 5,500 compounds, of which about 2,000 (36%) were called active. About 18% were inconclusive and are not listed. No stated cut-off is given here; in the data, active means normalized growth mostly below about 0.91 (no sharp cut-off); inconclusive means no clear call, values can overlap the other calls; inactive means mostly above about 0.92. The list shows a part of the results.

Experiment: chemical genetic growth profiling, strain panel (AID 1159580);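 further: tested at 20 µM; growth read once vehicle control cultures reached saturation at 30 °C; 1 = growth at the plate median or of vehicle wells; lower values mean less growth of the strain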
Conditions: S. cerevisiae deletion strains, growth OD

Measured: normalized growth

C[N+]12CCC(CC1)C(OC(=O)C(O)(c1ccccc1)c1ccccc1)C2 (configuration not stated)
inactive: locus YAL013W, strain DEP1, hits give low values 0.995 | locus YAL021C, strain ccr4, hits give low values 0.983 | locus YAL026C, strain drs2, hits give low values 1.01 | locus YAL030W, strain snc1, hits give low values 0.985 | locus YBL061C, strain skt5, hits give low values 0.968 | locus YBR009C, strain hhf1, hits give low values 0.989 | locus YBR021W, strain FUR4, hits give low values 0.99 | locus YBR023C, strain chs3, hits give low values 0.987 | locus YBR171W, strain sec66, hits give low values 0.957 | locus YBR229C, strain ROT2, hits give low values 0.989 | locus YBR231C, strain swc5, hits give low values 0.995 | locus YBR279W, strain paf1, hits give low values 0.985 | locus YCL011C, strain gbp2, hits give low values 0.951 | locus YCL016C, strain dcc1, hits give low values 0.956 | locus YCL029C, strain bik1, hits give low values 0.956 | locus YCL061C, strain MRC1, hits give low values 0.992 | locus YCL069W, strain vba3, hits give low values 0.998 | locus YCR088W, strain abp1, hits give low values 0.984 | locus YDL005C, strain med2, hits give low values 0.974 | locus YDL035C, strain GPR1, hits give low values 1.03 | locus YDL040C, strain nat1, hits give low values 0.993 | locus YDL074C, strain BRE1, hits give low values 0.975 | locus YDL101C, strain DUN1, hits give low values 0.975 | locus YDL134C, strain PPH21, hits give low values 0.981 | locus YDL185W, strain tfp1, hits give low values 0.974 | locus YDL192W, strain arf1, hits give low values 0.992 | locus YDR001C, strain nth1, hits give low values 0.978 | locus YDR069C, strain doa4, hits give low values 0.982 | locus YDR101C, strain arx1, hits give low values 0.971 | locus YDR137W, strain rgp1, hits give low values 0.975 | locus YDR150W, strain NUM1, hits give low values 0.996 | locus YDR159W, strain sac3, hits give low values 1.01 | locus YDR162C, strain NBP2, hits give low values 1 | locus YDR195W, strain ref2 0.983 | locus YDR297W, strain sur2, hits give low values 0.976 | locus YDR318W, strain mcm21, hits give low values 0.975 | locus YDR334W, strain swr1, hits give low values 0.938 | locus YDR335W, strain msn5, hits give low values 0.971 | locus YDR388W, hits give low values 0.984 | locus YDR392W, strain spt3, hits give low values 0.922 | locus YDR502C, strain sam2, hits give low values 0.987 | locus YEL003W, strain gim4, hits give low values 0.987 | locus YEL037C, strain rad23, hits give low values 0.988 | locus YEL061C, strain CIN8 (second series), hits give low values 0.987 | locus YEL061C, strain CIN8, hits give low values 0.993 | locus YER015W, strain faa2, hits give low values 0.987 | locus YER016W, strain bim1, hits give low values 0.989 | locus YER110C, hits give low values 0.975 | locus YER111C, strain swi4, hits give low values 0.987 | locus YER155C, strain BEM2 (second series), hits give low values 1.01 | locus YER155C, strain BEM2, hits give low values 0.983 | locus YER167W, strain BCK2, hits give low values 0.992 | locus YFR010W, strain ubp6, hits give low values 0.981 | locus YGL078C, strain dbp3, hits give low values 0.992 | locus YGL086W, strain mad1, hits give low values 1 | locus YGL167C, strain pmr1, hits give low values 0.976 | locus YGL173C, strain kem1, hits give low values 0.974 | locus YGL227W, strain vid30, hits give low values 0.979 | locus YGL240W, strain doc1, hits give low values 0.981 | locus YGL248W, strain PDE1, hits give low values 0.99 | locus YGL253W, strain hxk2, hits give low values 0.966 | locus YGR078C, strain PAC10, hits give low values 0.983 | locus YGR135W, strain pre9, hits give low values 0.971 | locus YGR229C, strain SMI1, hits give low values 1 | locus YGR252W, strain gcn5, hits give low values 1.09 | locus YHR013C, strain ard1, hits give low values 0.962 | locus YHR027C, strain rpn1, hits give low values 0.974 | locus YHR030C, strain SLT2, hits give low values 0.988 and 0.977 | locus YHR079C, strain IRE1 (second series), hits give low values 0.97 | locus YHR079C, strain IRE1, hits give low values 1 | locus YHR094C, strain hxt1, hits give low values 0.982 | locus YHR129C, strain ARP1, hits give low values 0.99 | locus YHR142W, strain chs7, hits give low values 0.944 | locus YHR200W, strain rpn10, hits give low values 0.979 | locus YIL066C, strain RNR3, hits give low values 0.983 | locus YIL073C, strain SPO22, hits give low values 0.972 | locus YIL125W, strain kgd1, hits give low values 0.994 | locus YIR030C, strain dcg1, hits give low values 0.971 | locus YJL092W, strain hpr5, hits give low values 0.985 | locus YJL095W, strain BCK1 (second series), hits give low values 0.981 | locus YJL095W, strain BCK1, hits give low values 0.967 and 0.963 | locus YJL115W, strain asf1, hits give low values 0.968 | locus YJL129C, strain trk1, hits give low values 0.974 | locus YJL134W, strain LCB3, hits give low values 0.994 | locus YJL154C, strain vps35, hits give low values 0.98 | locus YJL164C, strain tpk1, hits give low values 0.979 | locus YJL166W, strain qcr8, hits give low values 0.95 | locus YJL168C, strain set2, hits give low values 0.984 | locus YJL187C, strain SWE1 (second series), hits give low values 0.974 | locus YJL187C, strain SWE1, hits give low values 0.988 | locus YJR043C, strain POL32, hits give low values 0.99 | locus YJR066W, strain TOR1, hits give low values 0.987
